Drawing on PubChem BioAssay (Tox21), this text covers Potency for 40 molecules.

Records with an inconclusive call do not appear. Entries that show only a call come without a potency. Calls of active or inactive are those of the source. Calls follow the shape of the dose curve; as a rule, active = well fitted cell-killing curve with a large enough effect in the repeat runs; inconclusive = weak or mixed curves, or effect the other way; inactive = flat fitted curve, though single readings scatter.
Potency is read from the fitted curve at half-maximal effect.

This assay can be described thus: qHTS RealTime-Glo MT Cell Viability Assay in HEK293 cells - 0 hour (AID 1224880). Also: nearly all actives have a fitted effect of over 45% in size. Conditions: RealTime-Glo luminescence; series mostly up to 76.8 µM. The text has this:
U.S. Tox21 Program National Center for Advancing Translational Sciences [NCATS] NIH Chemical Genomics Center [NCGC] U.S. Environmental Protection Agency [EPA] National Institutes of Environmental Health Sciences [NIEHS] National Toxicology Program [NTP] U.S. Food and Drug Administration [FDA] Tox21 Assay Overview: Measure of cell viability is critical in the cell-base assay. Analysis of cell viability is necessary for the characterization of cell responses to cytotoxic drugs and environmental stress. A RealTime-Glo MT Cell Viability Assay to monitor cell viability in real time of continues cell culture during 40 hours of compound treatment was used to screen Tox21 10K library compounds in Hek293 cells. The RealTime-Glo MT Cell Viability Assay is a nonlytic, homogeneous, bioluminescent method to measure cell viability in real time using a simple, plate-based method. The assay involves adding NanoLuc luciferase and a cell-permeant prosubstrate to cells in culture. Viable cells reduce the proprietary prosubstrate to generate a substrate for NanoLuc luciferase. This substrate diffuses from cells into the surrounding culture medium, where it is rapidly used by the NanoLuc Enzyme to produce a luminescent signal. The signal correlates with the number of viable cells, making the assay well suited for cytotoxicity studies.
Tox21 Assay Protocol Summary: The mixture of Hek293 cell suspension and reagents were dispensed at 600cells/6 ul/well in 1536-well tissue culture treated black solid bottom plates using a Multidrop dispenser. After the assay plates were incubated at a 37 C/5% CO2 incubator for 5 hours, 23 nL of compounds dissolved in DMSO, positive and negative controls was transferred to the assay plate by a pintool work station. The plates were incubated at 37 C for 40 hours. The luminescence intensity were measured at 0h, 8h, 16h, 24h, 32h and 40h time points using ViewLux plate reader during compound treatment.
(In general: Quantitative high-throughput screening tests each substance at several concentrations.)
Consider `CC[C@]12CCCN3CCc4c(n(c5ccccc45)C(=O)C1)[C@@H]32`, for which the Potency entry was “inactive”.
Next, `CC(C)c1cccc(C(C)C)c1NC(=O)NS(=O)(=O)c1cc(C(C)(C)O)co1`: “inactive”; `O=C(/C=C/c1ccc(O)c(O)c1)O[C@@H]1C[C@](O)(C(=O)O)C[C@@H](O)[C@H]1O`: “inactive”.
On to `Cc1ccc(C(C)c2ccc(C)c(C)c2)cc1C`, for which the Potency entry is “inactive”.
On to `Cn1sccc1=O`, for which the Potency result is “inactive”.
Consider `Cc1occc1S`, for which the Potency result is “inactive”.
With `CC(=O)N(O)CCCCCNC(=O)CCC(=O)N(O)CCCCCNC(=O)CCC(=O)N(O)CCCCCN`, the Potency result was “inactive”.
Take `C1=Cc2ccccc2C1`: the Potency result is “inactive”.
With `CC(C)(C)c1cc(CO)cc(C(C)(C)C)c1O`, the Potency entry was “inactive”.
On to `C1CCC2OC2C1` (stereo not given), for which the Potency result is “inactive”.
On to `N#Cc1cc2ccccc2c2ccccc12`, for which the Potency result was “inactive”.
As for `CC/C(=C\C(=N/O)C(N)=O)C(C)[N+](=O)[O-]` (stereo not given), the Potency entry is “inactive”.
As for `CN(C)C/C=C(/c1ccc(Br)cc1)c1cccnc1`, the entry is “inactive”; as for `O=C1CCCCCO1`, “inactive”; as for `Cn1c(N)nc2nc[nH]c2c1=O`, “inactive”.
For `NCCCOCCOCCOCCCN`, the Potency entry was “inactive”.
Consider `O=C(c1ccc(O)cc1)c1ccc(O)cc1`, for which the Potency result is “inactive”.
As for `Nc1nc(N)c2nc(CNc3ccc(C(=O)N[C@@H](CCC(=O)O)C(=O)O)cc3)cnc2n1`, the entry is “inactive”; as for `O=c1c2ccccc2nnn1CCl`, “inactive”; as for `CC(C)NCC(O)COc1ccc(CC(N)=O)cc1` (stereo not given), “inactive”.
As to `CCCCOCCOCCOCCOCCO`, the Potency result is “inactive”.
Turning to `Cc1cc(C)c(S(=O)(=O)O)cc1N=Nc1cc(S(=O)(=O)O)c2ccccc2c1O`, the Potency entry was “inactive”.
Next, `O=C(c1ccccc1)c1ccc2n1CCC2C(=O)O` (stereo not given): “inactive”; `FC(F)(F)C(F)(F)C(F)(F)C(F)(F)C(F)(F)C(F)(F)CCI`: “inactive”; `Nc1ccc(C(=O)Nc2ccccc2N)cc1`: “inactive”.
Consider `CCN(CC)C(C)=O`, for which the Potency entry was “inactive”.
With `O=C(Cl)c1c(Cl)cccc1Cl`, the Potency entry was “inactive”.
As for `O=[N+]([O-])c1cccc(Cl)c1Cl`, the entry is “inactive”; as for `c1ccc(CNCc2ccccc2)cc1`, “inactive”.
Take `c1ccc(OCc2ccc(CCCN3CCOCC3)cc2)cc1`: the Potency entry is “inactive”.
Regarding `C=CC(=O)OCCOC(=O)CCC(=O)O`, the Potency entry was “inactive”.
Take `CCCCCC(CO)CCC` (stereo not given): the Potency result is “inactive”.
In the case of `CC(C)c1ccc2c(C(C)C)cc(C(C)C)c(S(=O)(=O)O)c2c1`, the Potency result is “inactive”.
Turning to `CCCC[C@H]1CN(CC2CCOCC2)C(=O)OC12CCN(C1(C)CCN(C(=O)c3c(C)ncnc3C)CC1)CC2`, the Potency entry was “inactive”.
As to `CC(=O)[C@@]1(O)CC[C@H]2[C@@H]3C[C@H](C)C4=CC(=O)CC[C@]4(C)[C@H]3CC[C@@]21C`, the Potency was 6.74 µM (active).
Take `CC(C)NCC(O)c1cc(O)cc(O)c1` (stereo not given): the Potency entry was “inactive”.
Take `CC(C(=O)O)c1ccc(-c2ccccc2)c(F)c1` (stereo not given): the Potency entry was “inactive”.
`COCCO`: the Potency result was “inactive”.
As for `NC(N)=NN=C(/C=C/c1ccc([N+](=O)[O-])o1)/C=C/c1ccc([N+](=O)[O-])o1`, the entry is “inactive”; as for `CC(=O)/C=C/C1C(C)=CCCC1(C)C` (stereo not given), “inactive”.
